# A selection: hits, their analogues and other compounds. The true share with any hit is near 2.8%.
# IP6K1 inh = blocks human inositol hexakisphosphate kinase 1. IP6K1 kinase, ADP-Glo luminescence, 2 h; hits give low values. activity change, % (series mostly up to about 58 µM). 140,000 compounds, 0.81% hits; in the data active = activity change below about -25%; note: % is set by controls: 0 for no effect and ±100 for the full control effect
#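 ADP-Glo luminescence measures ADP made by human IP6K1 during a 2 h RT reaction with ATP/IP6 (mix at 1.3 mM/130 uM); top library doses 57.5 and 19.1 uM final.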
# KDM5B inhibitor = blocks human KDM5B histone demethylase activity; Potency, µM (titrated, usually from 57.7 µM), hits mostly inhibitors; Q9UGL1; 220,000 compounds, 2.6% hits; KDM5B demethylase, FDH-coupled NADH fluorescence (FDH is formaldehyde dehydrogenase); note: potency is the fitted concentration of half-maximal effect; 0% is about no effect; nearly all actives have a fitted effect of over 70% in size
# Target sequence (Q9UGL1 whole entry, looked up): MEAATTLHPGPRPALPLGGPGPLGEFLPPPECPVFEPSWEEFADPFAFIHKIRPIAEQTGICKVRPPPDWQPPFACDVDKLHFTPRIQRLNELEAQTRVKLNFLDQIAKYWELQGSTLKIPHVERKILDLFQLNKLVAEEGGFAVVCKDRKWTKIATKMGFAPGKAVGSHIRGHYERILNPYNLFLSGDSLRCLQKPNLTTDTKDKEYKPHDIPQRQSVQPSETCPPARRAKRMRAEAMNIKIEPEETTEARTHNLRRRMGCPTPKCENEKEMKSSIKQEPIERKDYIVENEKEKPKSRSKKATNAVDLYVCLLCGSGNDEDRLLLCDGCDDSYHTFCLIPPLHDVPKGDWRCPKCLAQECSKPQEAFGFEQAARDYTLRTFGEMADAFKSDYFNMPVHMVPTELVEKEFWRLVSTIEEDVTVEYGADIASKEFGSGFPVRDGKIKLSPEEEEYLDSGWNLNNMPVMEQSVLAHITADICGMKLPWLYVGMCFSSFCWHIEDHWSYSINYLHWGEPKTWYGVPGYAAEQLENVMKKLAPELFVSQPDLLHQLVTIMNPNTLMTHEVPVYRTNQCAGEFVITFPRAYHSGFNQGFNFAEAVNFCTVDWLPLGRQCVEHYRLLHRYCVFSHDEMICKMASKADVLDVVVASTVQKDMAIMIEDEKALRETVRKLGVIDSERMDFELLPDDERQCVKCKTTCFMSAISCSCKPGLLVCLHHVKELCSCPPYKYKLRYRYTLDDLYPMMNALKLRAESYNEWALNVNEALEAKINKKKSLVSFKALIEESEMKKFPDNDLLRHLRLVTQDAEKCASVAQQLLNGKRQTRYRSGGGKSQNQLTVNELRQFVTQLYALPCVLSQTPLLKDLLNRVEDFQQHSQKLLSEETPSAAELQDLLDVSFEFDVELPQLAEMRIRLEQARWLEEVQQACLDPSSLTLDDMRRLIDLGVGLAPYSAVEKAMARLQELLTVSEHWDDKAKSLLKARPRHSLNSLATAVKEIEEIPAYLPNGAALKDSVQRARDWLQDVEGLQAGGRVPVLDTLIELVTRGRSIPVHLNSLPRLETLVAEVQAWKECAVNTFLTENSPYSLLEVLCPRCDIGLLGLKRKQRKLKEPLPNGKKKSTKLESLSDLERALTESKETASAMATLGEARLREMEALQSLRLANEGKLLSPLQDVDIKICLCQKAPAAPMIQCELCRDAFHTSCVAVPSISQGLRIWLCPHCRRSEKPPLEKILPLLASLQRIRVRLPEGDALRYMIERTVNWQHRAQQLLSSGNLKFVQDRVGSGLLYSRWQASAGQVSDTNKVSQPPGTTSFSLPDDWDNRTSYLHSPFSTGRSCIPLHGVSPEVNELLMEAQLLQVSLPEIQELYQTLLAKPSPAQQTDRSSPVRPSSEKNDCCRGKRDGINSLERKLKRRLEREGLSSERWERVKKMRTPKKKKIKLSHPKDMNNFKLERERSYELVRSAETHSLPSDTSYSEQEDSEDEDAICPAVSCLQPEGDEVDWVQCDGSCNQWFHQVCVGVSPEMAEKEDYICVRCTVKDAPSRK
#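 Coupled FDH/NAD⁺ fluorescence readout. KDM5BΔAP 200 nM final; compound titration, 10 min RT preincubation; substrate mix 12.5 µM H3K4me3, 25 µM 2-OG, 50 µM Fe(II), 100 µM ascorbate, 0.25 mM NAD⁺, 0.25 U/mL FDH; ΔRFU over 30 min.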
# HEK293 viab = counter-screen for SNCA expression inhibitors: cell viability | AID 1671193 | HEK-293-SNCA-luc viability, GF-AFC fluorescence, 24 h | Potency, µM (doses to about 57.1 µM), for the others: at the highest dose activity change, negative = cytotoxicity, most hits filed as cytotoxic | 150,000 compounds, 0.12% hits;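 note: potency is the fitted concentration of half-maximal effect; 0% = DMSO-treated cells and -100% = medium-only wells without cells; nearly all actives have a fitted effect of over 30% in size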
#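 Cytotoxicity counterscreen: after 24 h compound treatment of genome-edited SNCA-luciferase HEK-293 cells, live-cell protease substrate GF-AFC read by fluorescence after 30 min; activity scaled between DMSO (0%) and medium-only (-100%), curves Hill-fitted.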
# SNCA expr inhib = inhibitors of alpha-synuclein (SNCA) gene expression; HEK-293 SNCA-luciferase knock-in, luminescence, 24 h; Potency, µM (series often up to 57.2 µM), for inactives: at the highest dose activity change, negative = inhibition, usual class: inhibitors; 140,000 compounds, 0.17% hits; AID 1671194;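 note: potency is the fitted concentration of half-maximal effect; plate controls were DMSO cells for no effect and cell-free wells for full effect; nearly all actives have a fitted effect of over 45% in size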
# * hit, by the source's call; i = inactive; u = inconclusive; x = no result given; [ ] = another dose, or the depositor's remark. Unless noted, calls come from the whole dose curve; as a rule, active = well fitted curve in the direction sought with a large enough effect; inconclusive = small, poorly fitted or top-dose-only effect, or another doubt; inactive = no such curve, though single readings can be large; an effect the other way counts as inactive or inconclusive.
SMILES,IP6K1 inh,KDM5B inhibitor,HEK293 viab,SNCA expr inhib
O=C(Nc1ccccc1)c1nc2c(o1)CCN(Cc1ccc(F)cc1)CC2,6,u,-1%[87.6 µM],64%[87.6 µM]
CN1C(=O)[C@@H]2C[C@@H](CN2Cc2ccc(OC(F)(F)F)cc2)Oc2ccccc21,14,i,7%[87.6 µM],-10%[87.6 µM]
CCC(NC(=O)c1ccc2nc(-c3ccc(F)cc3)cn2c1)c1ncc(C)[nH]1 (centres undefined),-16,25µM*,-2%,53%
COc1ccc([C@H]2C[C@@H](O)[C@@H](O)[C@@H]2NCc2ccc(OC)nc2)cc1,-6,i,u,u
COc1ccc(OC)c(CNC(=O)C2(CCO)CCN(c3ncccn3)C2)c1 (centres undefined),4,u,2%,-11%
CCc1ccc(N2CC(c3noc(-c4cnccn4)n3)CC2=O)cc1 (centres undefined),29,i,4%,3%
CNC(=O)NC(=O)CCN(C)Cc1ccc(C(C)C)cc1,x,i,x,x
O=C(NCc1ccc(F)cc1)C1(CCO)CCN(c2ncccn2)C1 (centres undefined),-8,28µM*,-3%,-6%
COC(=O)CO[C@@H]1CO[C@H]2[C@@H]1OC[C@@H]2NC(=S)Nc1cc(C)cc(C)c1,24,28µM*,7%[87.6 µM],16%[87.6 µM]
Cc1cc(C)c(CNC(=O)c2nc(-c3cnn(C)c3)cc3c2ccn3C)c(=O)[nH]1,4,22µM*,4%[87.6 µM],4%[87.6 µM]
COc1ccc(C)cc1CCNC(=O)c1ccc(NC(=O)CC2SC(N3CCCC3)=NC2=O)cc1 (centres undefined),x,i,x,x
NC(=O)COc1cccc(C(=O)N2CCC3(CC2)OCCCC3O)c1 (centres undefined),5,i,-4%,1%
O=C1CCC2(CCCN(c3ncc(Cl)cc3F)C2)CN1Cc1cccnc1 (centres undefined),1,28µM*,11%,-4%
O=C(Cc1c(F)cccc1Cl)NCC(=O)N1CCN(c2ccccn2)CC1,6,25µM*,11%,9%
CNC(=O)CCn1ncc2cc(OCc3ccccc3-c3cccc(OC)c3)ccc21,-8,u,-18%[87.6 µM],-35%[87.6 µM]
COc1ccc(-c2cn3cc(C(=O)NCC4CC4)nc3s2)cc1,2,x,6%[87.6 µM],123%[87.6 µM]
CC(C)(Oc1nn(CC2CCOCC2)c2ccccc12)C(=O)NC1CCOCC1,-2,35µM*,-5%[87.6 µM],-1%[87.6 µM]
CC1CCCC[C@H]2C(=O)C=C[C@H](O)[C@@H]2CC(=O)O1 (some centres undefined),-2,x,9.5µM*,x
COc1ccc(NC(=O)c2cc3c(N4CCSCC4)nc(C)cn3n2)cc1F,13,28µM*,-8%,12%
Cc1noc(C)c1Cn1cc2c3c(cccc31)[C@H](CC(C)C)N[C@H](C(=O)NCC1CC1)C2,-10,32µM*,-3%[87.6 µM],-16%[87.6 µM]
CN(Cc1ccc(N2CCCCC2)cc1)C(=O)CCC[C@H]1NC[C@@H]2C[C@H]1CN(Cc1ccccc1)C2,-2,u,22µM*,u
COCC(=O)Nc1ccc(-c2ccc(OC)nn2)cc1,-4,x,x,x
COc1cc(F)ccc1-c1ccc2c(n1)c(=O)ncn2CCC(F)(F)F,0,u,3%[87.6 µM],-8%[87.6 µM]
Cn1nccc1OCc1cn2c(=O)n(C)cc(-c3ccsc3)c2n1,-5,u,-11%[87.6 µM],32%[87.6 µM]
Cc1ccc(C)c(C(O)Cn2ccn3nc(-c4cccs4)cc3c2=O)c1 (centres undefined),-4,20µM*,-18%,18%
SMILES,IP6K1 inh,KDM5B inhibitor,HEK293 viab,SNCA expr inhib
O=C(COC(=O)c1cccs1)c1ccc(OC(=O)c2ccccc2)cc1,x,i,x,x
CN(c1ccccc1)c1ccc2nnc(-c3cc(C(=O)NCC4CCCO4)ccn3)n2n1 (centres undefined),-21,i,2%[87.6 µM],-13%[87.6 µM]
O=C(NCCNC(=O)c1cc2ccccc2[nH]1)C(=O)N1CCN(c2ccccc2)CC1,x,i,x,x
CCc1nn(-c2ccc(OC)cc2)c(Oc2ccccc2F)c1CCC(=O)NCCOC,-5,25µM*,-3%,1%
c1ccc(CN2CCNc3cnc(Nc4ccc(N5CCOCC5)cc4)cc3C2)cc1,-9,u,u,u
COc1ccc(-c2noc(-c3nc(Cc4cccc(F)c4)no3)n2)cc1OC,13,25µM*,4%,11%
C=CCNC(=O)c1cnn2cc(C)ccc12,6,40µM*,4%[87.6 µM],-7%[87.6 µM]
CCN(CC)c1cc(CCC(=O)NCc2ccccc2OC)ccn1,-1,25µM*,-3%,-28%
COc1ccc(-c2cnc3[nH]cc(CC(=O)N4CCCC4)c3c2)cc1,-11,35µM*,-26%[87.6 µM],10%[87.6 µM]

# Source: PubChem BioAssay
